Source: paper PMC11062922 (Nature Chemical Biology, 2023)
Like-named read-outs stand apart in the source and are kept apart here.

Experiments:
Parameters in all cases: species or system human, MV4-11 + K-562 + COLO205 + SK-N-BE2 + OVCAR-8
ATM = conditions: read-out: apparent Kd, compound concentrations: 100 nM and 1000 nM (sheet 'Samples'), n = 1
AURKA = conditions: read-out: apparent Kd, compound concentrations: 100 nM and 1000 nM (sheet 'Samples'), n = 1
BCR = conditions: read-out: apparent Kd, compound concentrations: 100 nM and 1000 nM (sheet 'Samples'), n = 1
CAMKK2 = conditions: read-out: apparent Kd, compound concentrations: 100 nM and 1000 nM (sheet 'Samples'), n = 1
CHEK1 = conditions: read-out: apparent Kd, compound concentrations: 100 nM and 1000 nM (sheet 'Samples'), n = 1
EPHA4 = conditions: read-out: apparent Kd, compound concentrations: 100 nM and 1000 nM (sheet 'Samples'), n = 1
EPHA5 = conditions: read-out: apparent Kd, compound concentrations: 100 nM and 1000 nM (sheet 'Samples'), n = 1
MARK3 = conditions: read-out: apparent Kd, compound concentrations: 100 nM and 1000 nM (sheet 'Samples'), n = 1
PIP4K2C = conditions: read-out: apparent Kd; compound concentrations: 100 nM and 1000 nM (sheet 'Samples'), CATDS: 1.00291751764076E-2; n = 1
PRKACA = conditions: read-out: apparent Kd, compound concentrations: 100 nM and 1000 nM (sheet 'Samples'), n = 1
PRKACB = conditions: read-out: apparent Kd, compound concentrations: 100 nM and 1000 nM (sheet 'Samples'), n = 1
TNK1 = conditions: read-out: apparent Kd, compound concentrations: 100 nM and 1000 nM (sheet 'Samples'), n = 1
CDK16 = conditions: read-out: apparent Kd; compound concentrations: 100 nM and 1000 nM (sheet 'Samples'), CATDS: 4.4691246534882996E-3; n = 1
CSNK1D = conditions: read-out: apparent Kd; compound concentrations: 100 nM and 1000 nM (sheet 'Samples'), CATDS: 5.3650887558765398E-3; n = 1
MAPK9 = conditions: read-out: apparent Kd; compound concentrations: 100 nM and 1000 nM (sheet 'Samples'), CATDS: 4.8352586021379899E-3; n = 1
PRKAG2 = conditions: read-out: apparent Kd; compound concentrations: 100 nM and 1000 nM (sheet 'Samples'), CATDS: 6.26452346247391E-3; n = 1
RPS6KA4 = conditions: read-out: apparent Kd; compound concentrations: 100 nM and 1000 nM (sheet 'Samples'), CATDS: 4.17505153349991E-3; n = 1
STK16 = conditions: read-out: apparent Kd; compound concentrations: 100 nM and 1000 nM (sheet 'Samples'), CATDS: 4.0331507933998702E-3; n = 1
STK4 = conditions: read-out: apparent Kd; compound concentrations: 100 nM and 1000 nM (sheet 'Samples'), CATDS: 4.4233826553232904E-3; n = 1

`Cl.Nc1c(C(=O)c2cccc(C#CCN3CCCCC3)c2)cnn1-c1ccc(F)cc1` [RO1154461-001] gave a potency estimated from few doses (ATM; CATDS: 2.8189903331148802E-2) of 161 nM, a potency estimated from few doses (AURKA; CATDS: 1.31144942702613E-2) of 784 nM and a potency estimated from few doses (BCR; CATDS: 1.8870015548456399E-2) of 336 nM. It also gave a potency estimated from few doses (CAMKK2; CATDS: 1.2329030932227101E-2) of 934 nM, a potency estimated from few doses (CHEK1; CATDS: 1.05759590598224E-2) of 1550 nM and a potency estimated from few doses (EPHA4; CATDS: 1.83423267934671E-2) of 356 nM. It also gave a potency estimated from few doses (EPHA5; CATDS: 2.15215497869925E-2) of 260 nM, a potency estimated from few doses (MARK3; CATDS: 9.8950713499473906E-3) of 2030 nM and a potency estimated from few doses (PIP4K2C) of 1910 nM. For the same molecule, the potency estimated from few doses (PRKACA; CATDS: 1.0779981289506101E-2) was 1440 nM, the potency estimated from few doses (PRKACB; CATDS: 1.14120731511483E-2) was 1190 nM and the potency estimated from few doses (TNK1; CATDS: 4.5946833879509097E-2) was 75.5 nM.

With `Cn1ncc2c(N)ncnc21` [SKF-18267] the potency estimated from few doses (ATM; CATDS: 1.5157721070637E-2) was 152 nM, the potency estimated from few doses (AURKA; CATDS: 5.9187216005476898E-3) was 594 nM and the potency estimated from few doses (BCR; CATDS: 5.2917709527679404E-3) was 729 nM. The potency estimated from few doses (CAMKK2; CATDS: 4.5998229458051997E-3) was 967 nM, the potency estimated from few doses (CDK16) was 1030 nM and the potency estimated from few doses (CHEK1; CATDS: 3.5654135420005399E-3) was 1830 nM. For the same molecule, the potency estimated from few doses (CSNK1D) was 710 nM, the potency estimated from few doses (EPHA4; CATDS: 3.9748200426908999E-3) was 1360 nM and the potency estimated from few doses (EPHA5; CATDS: 5.0507447831964402E-3) was 798 nM. It also gave a potency estimated from few doses (MAPK9) of 871 nM, a potency estimated from few doses (MARK3; CATDS: 3.4367127016050499E-3) of 2060 nM and a potency estimated from few doses (PRKACA; CATDS: 3.8266361716822101E-3) of 1500 nM. The potency estimated from few doses (PRKACB; CATDS: 4.8946075790836903E-3) was 850 nM, the potency estimated from few doses (PRKAG2) was 539 nM and the potency estimated from few doses (RPS6KA4) was 1200 nM. It also gave a potency estimated from few doses (STK16) of 1310 nM, a potency estimated from few doses (STK4) of 1050 nM and a potency estimated from few doses (TNK1; CATDS: 5.3510619534007497E-3) of 714 nM.
